This passage reports GI50 results from ChEMBL document CHEMBL1201862, “PubChem BioAssay data set” (2004).

In all, about 28,000 sequences went through this assay and about 1,300 (4.6%) were called active. This is one part of a sample in which actives are shown more often than they occur. Rule as the data show it: active = GI50 up to about 1.1 µM and inactive = higher. Entries with a potency or affinity are not part of this list.

The test system of this test is MDA-N.
In turn, “[Bis(aminomethyl)pentamethylenesilane]dichloropaltinum(II), CHEMBL2146202” gave a GI50 of 2.42 µM.

“[Bis(aminomethyl)pentamethylenesilane]tetrachloropaltinum(IV), CHEMBL2146204” registered a GI50 of 0.935 µM.

In the case of “[Bis(aminomethyl)dimethylsilane]tetrachloroplatinum(IV), CHEMBL2146190”, it took 15.9 µM to inhibit growth by half (GI50).

In the case of “[Bis(aminomethyl)tetramethylenesilane]tetrachloropaltinum(IV), CHEMBL2146189”, the GI50 was 2.72 µM.

The substance CISPLATIN, CHEMBL11359 had a concentration for 50% growth inhibition (GI50) of 6.18 µM.

Turning to “[Bis(aminomethyl)tetramethylenesilane]dichloropaltinum(II), CHEMBL2146205”, halving of growth (GI50) required 6.89 µM.

Broadly, the GI50 is the concentration giving 50% growth inhibition. Low readings indicate more potent growth inhibition, high ones less potent growth inhibition.
